The campaign covered roughly 300,000 compounds. About 5,200 (1.7%) were called active. The full list was thinned out, with actives kept by preference. Unmarked numbers belong to inactive results.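 Rule for the calls: active = mean replicate activation of at least 50% with a set share of replicates each reaching 50%; inconclusive = only one of those two conditions met; inactive = mean below 50% and too few replicates reaching it.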

A short description of the experiment: HSF-1 response element luciferase induction – NIH3T3-HGL cells, MG132 stress, luminescence, single point, primary screen (AID 504408).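 Note: 0% = median of the neutral control wells and 100% = twice that signal.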 The conditions noted are these: NIH3T3-HGL HSF-1 luciferase reporter, MG132, 8 h; at 9 µM; active compounds read high; 100% = twice DMSO control signal. (In a reporter assay the amount or activity of a reporter protein is the signal.)
As to `COc1ccc(NS(=O)(=O)c2ccc(C)c(C(=O)N(C)Cc3ccc(OC)cc3OC)c2)cc1`, the activation was -13.6%. With `CC(C)CN(C(=O)COC(=O)c1ccc(Cl)c(N)c1)c1c(N)n(Cc2ccccc2)c(=O)[nH]c1=O`, the activation is -19.5%. For `CCCSc1nc2[nH]ncc2c(=O)[nH]1` the value was -12.9%; for `CC(C)(C)S(=O)(=O)c1ccccc1-c1noc(-c2ccccc2)c1C(N)=O`, -2.64%; for `COc1ccc(-c2cc(C(F)(F)F)nc(SCC(=O)Nc3ccc4c(c3)OCO4)n2)cc1OC`, 12.6%. As for `COc1ccc(CNS(=O)(=O)c2cc3c4c(c2)CCN4C(=O)CC3)cc1`, the activation is 30.7%. With `CC1=NOC(=O)/C1=C\c1ccccc1`, the activation is 54.7% (active).

For the compound `CC(=O)c1c(C)oc2ccc(NS(=O)(=O)c3ccccc3)cc12`, the activation was 18.1%. As to `O=[N+]([O-])c1cc(Br)c(O)c(/C=N/Nc2nc3ccccc3s2)c1`, the activation is 57.3% (active). Take `CC(C)Oc1ccc(S(=O)(=O)N2CCOCC2)cc1NC(=O)C1CSC2(C)CCC(=O)N12` (configuration not stated): the activation is 0.413%. On to `O=C(COC(=O)Cc1ccccc1F)NNC(=O)c1ccc(Cl)cc1`, for which the activation is -9.93%. Turning to `CCc1ccc(CNC(=O)CCc2nc(-c3cccs3)no2)cc1`, the activation is 3.43%. As to `CCOc1ccc(S(=O)(=O)N2CCN(C(=S)NCC3CCCO3)CC2)cc1` (configuration not stated), the activation was -5.36%. On to `CCc1c(C)sc(NC(=O)c2ccc(Br)o2)c1C(=O)OC`, for which the activation was 64.8% (active). In the case of `O=C1/C(=C\c2ccc(O)cc2)CCC1CNc1ccc(Cl)cc1` (configuration not stated), the activation is -5.88%.

For `Cc1ccccc1Nc1nnc(C)c(=O)[nH]1`, the activation was 54.6% (active). Regarding `COc1cccc(C2Nc3cccc4cccc(c34)N2)c1`, the activation is 1.58%.

For `Cc1nc(-c2ccc(F)cc2)c(CC(=O)Nc2cc(S(=O)(=O)N3CCCCC3)ccc2C)s1`, the activation is 44.2%. For `CC1(C)O[C@@H]2CC3C4C[C@H](F)C5=CC(=O)C=CC5(C)C4C(O)CC3(C)[C@]2(C(=O)CO)O1` (some centres not stated) the value was -43.8%. Regarding `O=C(CSc1cccc2cccnc12)N/N=C/c1cccnc1`, the activation was 161% (active).

With `Cc1cccc(NC(=O)c2ccc([N+](=O)[O-])o2)c1`, the activation is 56.4% (active).

On to `COc1ccc(C(=O)NC(C)CCc2ccccc2)c(OC)c1` (configuration not stated), for which the activation is 15.4%. For `O=C(c1ccncc1)N1CCN(c2ccc3ccccc3n2)CC1`, the activation is -4.23%.

As for `COc1ccc(-c2cc(C(=O)N/N=C/c3cccnc3)c3ccccc3n2)c(OC)c1`, the activation is 5.29%.

`COc1ccc2c(c1)CCc1c(C(=O)N3CCCC3)noc1-2`: the activation was 54.9% (active). Take `O=C(Cc1nc2ccccc2[nH]c1=O)c1ccc(Cl)cc1`: the activation is 74.3% (active). The value for `Cc1ccc2nc(NC(=O)C3CSC4(C)CCC(=O)N34)sc2c1` (configuration not stated) was 10.5%; that for `CCCCn1c(N)c(N(CC(C)C)C(=O)c2cccc(S(=O)(=O)N3CCN(C(C)=O)CC3)c2)c(=O)[nH]c1=O` was -4.85%. For `CNc1nc(-c2ccccc2)cc(-c2ccccc2)n1` the value was 74.1% (active). As for `O=C(OCc1ccc(-c2ccccc2)cc1)c1cccc(O)c1`, the activation is 6.99%. For `Cc1cc(C)cc(N(CC(=O)NCCSCc2ccco2)S(C)(=O)=O)c1`, the activation was 9.37%. For the compound `CCC(=O)Nc1ccc(C(=O)Nc2cccc(OC)c2)cc1`, the activation was 11.2%. Consider `CCC(CC)c1nnc(NC(=O)C2=COCCO2)s1`, for which the activation was 13.8%. As for `CC(=O)Nc1ccc(NC(=O)C(C)OC(=O)c2ccccc2C(=O)c2ccc(Cl)c([N+](=O)[O-])c2)cc1` (configuration not stated), the activation is 27.5%. For `O=C1c2ccccc2C(=O)N1CCOc1ccc(F)cc1` the value was 43.4%. Take `CC1(C)O[C@H]2CC(=O)OCC23[C@H]2CC[C@@]4(C)[C@H](c5ccoc5)OC(=O)[C@H]5O[C@]54[C@]2(C)C(=O)C[C@@H]13` (some centres not stated): the activation was 0.574%. On to `COc1ccc(C(=O)n2nc(-c3ccc(C)cc3)nc2N)cc1OC`, for which the activation is -1.25%.

`CCOc1ccc(S(=O)(=O)Nc2ccc(C(=O)NCCCN3CCCC3=O)cc2)cc1`: the activation is 4.33%. The value for `O=C(OCCOCn1cc(Br)c(=O)[nH]c1=O)c1ccccc1` was -0.69%; that for `c1ccc(-n2ncc3c(N4CCCC4)ncnc32)cc1` was 41.2%. As for `Cc1onc(-c2ccccc2Cl)c1C(=O)OCc1nnc(-c2ccccc2)o1`, the activation is 23.4%. As to `O=C(Cc1ccc(S(=O)(=O)N2CCOCC2)s1)NCCOc1ccccc1F`, the activation is 3.3%.

For `Cc1ccc(C2=NN(C(=O)CSc3nc(N)cc(N)n3)C(c3ccco3)C2)cc1` (configuration not stated), the activation is 22.7%. Turning to `CC(=NCc1ccco1)c1c(C(F)(F)F)[nH]n(-c2nc3ccccc3s2)c1=O`, the activation is -45.7%. For `O=C(Nn1c(SCc2ccc([N+](=O)[O-])cc2)nc2ccccc2c1=O)c1ccc(F)cc1` the value was 51.9% (active); for `CSc1ccc(/C=N\NC(=O)COc2ccc(Cl)cc2Br)cc1`, 0.476%; for `N[C@@H](Cc1ccccc1)C(=O)N1CCOCC1`, -19.9%.

The values above are taken from PubChem BioAssay AID504408 (Broad Institute, 2011).
